Data reported in PubChem BioAssay (NCATS).
Inconclusive results are not listed. Calls of active or inactive are those of the source. Unless noted, the call rests on the fitted dose curve; in most records, active means well fitted inhibition curve with a large enough effect; inconclusive means small, poorly fitted or top-dose-only effect; inactive means flat fitted curve, though single readings scatter.

How the values were obtained:
[1] = target: Cytochrome P450 1A2 (Homo sapiens) (UniProt P05177); experiment: p450-cyp1a2 (AID 410; calls by dose curve)
In short: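 Luminescent readout of luciferin formed from Luciferin-ME by human CYP1A2; data normalized against complete inhibition by 57 uM furafylline. Enzyme 20nM, substrate 100uM at Km, 100mM KPO4 buffer, 60 min reaction at room temperature.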

[2] = target: Mitogen-activated protein kinase 10 (Mus musculus) (UniProt Q61831); experiment: JNK3 AlphaScreen Assay (AID 530; active means well fitted curve in either direction with a large enough effect, not every such curve was filed as active;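 further: kinase came from lysate of stimulated human HepG2 cells; signal reports phosphorylation of biotinylated GST-cJun 1-79 at Ser73 with 10 µM ATP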)
In short: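 Compound titrations were preincubated 15 minutes at room temperature with substrate, antibody and pre-activated JNK3-containing HepG2 lysate. Reactions were started with 10 uM ATP and stopped with EDTA-containing bead buffer for AlphaScreen detection.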

[3] = target: 3',5'-cyclic-AMP phosphodiesterase 4B (Homo sapiens) (UniProt Q07343); experiment: qHTS Assay for Inhibitors of PDE-IV (AID 607; active means well fitted activation curve with a large enough effect in the main read-out, with a control signal flat, not every such curve was filed as active)
In short: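 The readout is membrane depolarisation from a cAMP-sensing CNG channel, detected with a potential dye at ex 535/em 590. Cells were HEK293-derived (endogenous PDE-IV) at 1000 cells/well, titrated up to 22.9 uM final.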

[4] = S16 Schwann cell PMP22 intronic element beta-lactamase assay (AID 624044; calls by dose curve; further: nearly all actives have a fitted effect of over 15% in size); details: S16 rat Schwann cells, PMP22 element beta-lactamase FRET, 24 h; ratio activity, negative = inhibition: at 38.3 µM (top of the series)
In short: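 Rat S16 Schwann cells with beta-Lac driven by a PMP22 intronic element, compound-treated 24 h at 37 °C. LiveBLAzer FRET B/G read: 460 nm normalized to potassium clavulanate vs DMSO; 535 nm FRET as viability; concentration-effect curves classified.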

[5] = system: 3D7; experiment: qHTS profiling for inhibitors of Plasmodium falciparum proliferation (AID 504749); further: nearly all actives have a fitted effect of over 60% in size; further: potency means the concentration at half of the fitted maximal effect; details: P. falciparum in erythrocytes, SYBR Green DNA, 72 h; series mostly up to 28.7 µM
In short: (§1)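 Infected RBCs, 0.3% parasitemia/2.5% Hct final; cpd 72 h, 37 C, 5% CO2; lysis buffer with saponin/triton/SYBR Green I, o/n RT dark; FI 485/535; norm. to artemisinin (0.29 uM) and DMSO.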

[6] = system: 7G8; experiment: as above; details: P. falciparum in erythrocytes, SYBR Green DNA, 72 h; series mostly up to 28.7 µM
In short: as §1

[7] = system: AA1029; experiment: as above; details: P. falciparum in erythrocytes, SYBR Green DNA, 72 h; series mostly up to 28.7 µM
In short: as §1

[8] = system: AS120; experiment: as above; details: P. falciparum in erythrocytes, SYBR Green DNA, 72 h; series mostly up to 28.7 µM
In short: as §1

[9] = system: ATS189; experiment: as above; details: P. falciparum in erythrocytes, SYBR Green DNA, 72 h; series mostly up to 28.7 µM
In short: as §1

[10] = system: ATS95; experiment: as above; details: P. falciparum in erythrocytes, SYBR Green DNA, 72 h; series mostly up to 28.7 µM
In short: as §1

[11] = system: C2A; experiment: as above; details: P. falciparum in erythrocytes, SYBR Green DNA, 72 h; series mostly up to 28.7 µM
In short: as §1

[12] = system: CP185; experiment: as above; details: P. falciparum in erythrocytes, SYBR Green DNA, 72 h; series mostly up to 28.7 µM
In short: as §1

[13] = system: CP191; experiment: as above; details: P. falciparum in erythrocytes, SYBR Green DNA, 72 h; series mostly up to 28.7 µM
In short: as §1

[14] = system: CP192; experiment: as above; details: P. falciparum in erythrocytes, SYBR Green DNA, 72 h; series mostly up to 28.7 µM
In short: as §1

[15] = system: CP194; experiment: as above; details: P. falciparum in erythrocytes, SYBR Green DNA, 72 h; series mostly up to 28.7 µM
In short: as §1

[16] = system: CP201; experiment: as above; details: P. falciparum in erythrocytes, SYBR Green DNA, 72 h; series mostly up to 28.7 µM
In short: as §1

[17] = system: CP203; experiment: as above; details: P. falciparum in erythrocytes, SYBR Green DNA, 72 h; series mostly up to 28.7 µM
In short: as §1

[18] = system: CP211; experiment: as above; details: P. falciparum in erythrocytes, SYBR Green DNA, 72 h; series mostly up to 28.7 µM
In short: as §1

[19] = system: CP215; experiment: as above; details: P. falciparum in erythrocytes, SYBR Green DNA, 72 h; series mostly up to 28.7 µM
In short: as §1

[20] = system: CP217; experiment: as above; details: P. falciparum in erythrocytes, SYBR Green DNA, 72 h; series mostly up to 28.7 µM
In short: as §1

[21] = system: CP237; experiment: as above; details: P. falciparum in erythrocytes, SYBR Green DNA, 72 h; series mostly up to 28.7 µM
In short: as §1

[22] = system: CP238; experiment: as above; details: P. falciparum in erythrocytes, SYBR Green DNA, 72 h; series mostly up to 28.7 µM
In short: as §1

[23] = system: CP247; experiment: as above; details: P. falciparum in erythrocytes, SYBR Green DNA, 72 h; series mostly up to 28.7 µM
In short: as §1

[24] = system: CP250; experiment: as above; details: P. falciparum in erythrocytes, SYBR Green DNA, 72 h; series mostly up to 28.7 µM
In short: as §1

[25] = system: CP252; experiment: as above; details: P. falciparum in erythrocytes, SYBR Green DNA, 72 h; series mostly up to 28.7 µM
In short: as §1

[26] = system: CP256; experiment: as above; details: P. falciparum in erythrocytes, SYBR Green DNA, 72 h; series mostly up to 28.7 µM
In short: as §1

[27] = system: CP260; experiment: as above; details: P. falciparum in erythrocytes, SYBR Green DNA, 72 h; series mostly up to 28.7 µM
In short: as §1

[28] = system: CP262; experiment: as above; details: P. falciparum in erythrocytes, SYBR Green DNA, 72 h; series mostly up to 28.7 µM
In short: as §1

[29] = system: CP265; experiment: as above; details: P. falciparum in erythrocytes, SYBR Green DNA, 72 h; series mostly up to 28.7 µM
In short: as §1

[30] = system: CP266; experiment: as above; details: P. falciparum in erythrocytes, SYBR Green DNA, 72 h; series mostly up to 28.7 µM
In short: as §1

[31] = system: CP268; experiment: as above; details: P. falciparum in erythrocytes, SYBR Green DNA, 72 h; series mostly up to 28.7 µM
In short: as §1

[32] = system: CP269; experiment: as above; details: P. falciparum in erythrocytes, SYBR Green DNA, 72 h; series mostly up to 28.7 µM
In short: as §1

[33] = system: CP286; experiment: as above; details: P. falciparum in erythrocytes, SYBR Green DNA, 72 h; series mostly up to 28.7 µM
In short: as §1

[34] = system: CP291; experiment: as above; details: P. falciparum in erythrocytes, SYBR Green DNA, 72 h; series mostly up to 28.7 µM
In short: as §1

[35] = system: CP297; experiment: as above; details: P. falciparum in erythrocytes, SYBR Green DNA, 72 h; series mostly up to 28.7 µM
In short: as §1

[36] = system: CP305; experiment: as above; details: P. falciparum in erythrocytes, SYBR Green DNA, 72 h; series mostly up to 28.7 µM
In short: as §1

[37] = system: CP325; experiment: as above; details: P. falciparum in erythrocytes, SYBR Green DNA, 72 h; series mostly up to 28.7 µM
In short: as §1

[38] = system: CP329; experiment: as above; details: P. falciparum in erythrocytes, SYBR Green DNA, 72 h; series mostly up to 28.7 µM
In short: as §1

[39] = system: CP335; experiment: as above; details: P. falciparum in erythrocytes, SYBR Green DNA, 72 h; series mostly up to 28.7 µM
In short: as §1

[40] = system: DIV14; experiment: as above; details: P. falciparum in erythrocytes, SYBR Green DNA, 72 h; series mostly up to 28.7 µM
In short: as §1

[41] = system: DIV17; experiment: as above; details: P. falciparum in erythrocytes, SYBR Green DNA, 72 h; series mostly up to 28.7 µM
In short: as §1

[42] = system: DIV30; experiment: as above; details: P. falciparum in erythrocytes, SYBR Green DNA, 72 h; series mostly up to 28.7 µM
In short: as §1

[43] = system: Dd2; experiment: as above; details: P. falciparum in erythrocytes, SYBR Green DNA, 72 h; series mostly up to 28.7 µM
In short: as §1

[44] = system: ECU; experiment: as above; details: P. falciparum in erythrocytes, SYBR Green DNA, 72 h; series mostly up to 28.7 µM
In short: as §1

[45] = system: HB3; experiment: as above; details: P. falciparum in erythrocytes, SYBR Green DNA, 72 h; series mostly up to 28.7 µM
In short: as §1

[46] = system: ICS; experiment: as above; details: P. falciparum in erythrocytes, SYBR Green DNA, 72 h; series mostly up to 28.7 µM
In short: as §1

[47] = system: N140; experiment: as above; details: P. falciparum in erythrocytes, SYBR Green DNA, 72 h; series mostly up to 28.7 µM
In short: as §1

[48] = system: P93_24; experiment: as above; details: P. falciparum in erythrocytes, SYBR Green DNA, 72 h; series mostly up to 28.7 µM
In short: as §1

[49] = system: P94_40; experiment: as above; details: P. falciparum in erythrocytes, SYBR Green DNA, 72 h; series mostly up to 28.7 µM
In short: as §1

[50] = system: PAD; experiment: as above; details: P. falciparum in erythrocytes, SYBR Green DNA, 72 h; series mostly up to 28.7 µM
In short: as §1

[51] = system: PC15; experiment: as above; details: P. falciparum in erythrocytes, SYBR Green DNA, 72 h; series mostly up to 28.7 µM
In short: as §1

[52] = system: PC26; experiment: as above; details: P. falciparum in erythrocytes, SYBR Green DNA, 72 h; series mostly up to 28.7 µM
In short: as §1

[53] = system: SC27B; experiment: as above; details: P. falciparum in erythrocytes, SYBR Green DNA, 72 h; series mostly up to 28.7 µM
In short: as §1

[54] = system: TAB109; experiment: as above; details: P. falciparum in erythrocytes, SYBR Green DNA, 72 h; series mostly up to 28.7 µM
In short: as §1

[55] = system: TAB113; experiment: as above; details: P. falciparum in erythrocytes, SYBR Green DNA, 72 h; series mostly up to 28.7 µM
In short: as §1

[56] = system: TAB165; experiment: as above; details: P. falciparum in erythrocytes, SYBR Green DNA, 72 h; series mostly up to 28.7 µM
In short: as §1

[57] = system: W2; experiment: as above; details: P. falciparum in erythrocytes, SYBR Green DNA, 72 h; series mostly up to 28.7 µM
In short: as §1

Measured: Potency

Chain of Cytochrome P450 1A2 (Homo sapiens) (P05177 whole entry, looked up): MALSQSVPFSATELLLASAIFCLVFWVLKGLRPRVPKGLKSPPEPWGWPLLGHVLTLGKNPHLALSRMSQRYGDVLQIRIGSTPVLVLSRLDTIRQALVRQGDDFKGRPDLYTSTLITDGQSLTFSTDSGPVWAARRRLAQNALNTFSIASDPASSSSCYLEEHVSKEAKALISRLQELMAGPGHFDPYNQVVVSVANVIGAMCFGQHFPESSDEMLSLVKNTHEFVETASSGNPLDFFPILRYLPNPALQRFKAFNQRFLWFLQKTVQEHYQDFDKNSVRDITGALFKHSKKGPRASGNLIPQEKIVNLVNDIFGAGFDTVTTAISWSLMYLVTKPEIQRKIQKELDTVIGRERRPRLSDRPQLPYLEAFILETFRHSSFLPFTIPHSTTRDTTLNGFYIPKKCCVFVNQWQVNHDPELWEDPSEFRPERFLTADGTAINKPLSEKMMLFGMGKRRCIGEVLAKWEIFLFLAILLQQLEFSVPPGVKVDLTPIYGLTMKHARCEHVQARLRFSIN
Chain of 3',5'-cyclic-AMP phosphodiesterase 4B (Homo sapiens) (Q07343 whole entry, looked up): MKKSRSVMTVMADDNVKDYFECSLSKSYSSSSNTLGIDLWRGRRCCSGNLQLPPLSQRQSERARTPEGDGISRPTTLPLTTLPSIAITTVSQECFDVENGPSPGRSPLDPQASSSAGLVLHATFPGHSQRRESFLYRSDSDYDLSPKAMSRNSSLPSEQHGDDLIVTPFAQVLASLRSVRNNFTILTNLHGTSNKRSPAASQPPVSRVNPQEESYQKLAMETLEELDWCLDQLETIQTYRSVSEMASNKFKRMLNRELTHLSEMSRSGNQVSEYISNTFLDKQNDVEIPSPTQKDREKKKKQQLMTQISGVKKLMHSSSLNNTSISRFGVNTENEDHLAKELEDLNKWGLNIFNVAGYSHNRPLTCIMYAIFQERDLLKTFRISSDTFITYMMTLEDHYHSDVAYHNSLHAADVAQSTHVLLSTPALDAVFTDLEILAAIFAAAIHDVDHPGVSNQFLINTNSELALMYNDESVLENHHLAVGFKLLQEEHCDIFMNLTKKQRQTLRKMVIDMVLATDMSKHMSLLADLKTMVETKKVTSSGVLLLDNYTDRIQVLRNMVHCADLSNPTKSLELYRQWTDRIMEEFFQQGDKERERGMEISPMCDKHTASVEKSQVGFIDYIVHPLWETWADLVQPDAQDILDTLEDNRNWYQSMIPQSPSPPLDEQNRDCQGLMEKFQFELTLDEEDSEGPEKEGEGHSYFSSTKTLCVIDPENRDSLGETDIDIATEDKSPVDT

C/C=C\C[C@H](C)[C@H](O)[C@H]1C(=O)N[C@@H](CC)C(=O)N(C)CC(=O)N(C)[C@@H](CC(C)C)C(=O)N[C@@H](C(C)C)C(=O)N(C)[C@@H](CC(C)C)C(=O)N[C@@H](C)C(=O)N[C@@H](C)C(=O)N(C)[C@@H](CC(C)C)C(=O)N(C)[C@@H](CC(C)C)C(=O)N(C)[C@@H](C(C)C)C(=O)N1C
active: [5] 3.98 µM | [6] 8.91 µM | [7] 2.82 µM | [8] 3.98 µM | [10] 3.55 µM | [11] 3.55 µM | [12] 3.55 µM | [13] 3.16 µM | [14] 6.75 µM | [15] 8.49 µM | [16] 6.75 µM | [17] 13.5 µM | [18] 6.75 µM | [19] 7.57 µM | [20] 3.16 µM | [21] 4.47 µM | [22] 3.55 µM | [23] 3.55 µM | [24] 3.55 µM | [25] 3.55 µM | [26] 3.16 µM | [27] 2.82 µM | [28] 3.79 µM | [29] 3.55 µM | [30] 10.7 µM | [31] 15.1 µM | [32] 6.01 µM | [33] 7.08 µM | [34] 10.7 µM | [35] 4.78 µM | [36] 6.01 µM | [37] 7.57 µM | [38] 6.01 µM | [39] 4.26 µM | [40] 6.75 µM | [41] 8.49 µM | [42] 13.5 µM | [43] 5.01 µM | [44] 2.24 µM | [45] 7.08 µM | [46] 3.98 µM | [47] 2.82 µM | [48] 5.01 µM | [49] 5.01 µM | [50] 3.55 µM | [51] 11.2 µM | [52] 6.75 µM | [53] 2.82 µM | [54] 3.55 µM | [55] 3.55 µM | [56] 4.47 µM | [57] 1.9 µM
inactive: [1] | [2] | [3] | [4] | [9]
